Whole data set: some 33,000 sequences, median “E-score (-0.5 to 0.5)” near -0.016, cut for the highest 2% near 0.32. The full list was thinned out, with the highest values kept by preference.
Target: T1, Stp1 (UniProt B3LFK1)
T1 sequence: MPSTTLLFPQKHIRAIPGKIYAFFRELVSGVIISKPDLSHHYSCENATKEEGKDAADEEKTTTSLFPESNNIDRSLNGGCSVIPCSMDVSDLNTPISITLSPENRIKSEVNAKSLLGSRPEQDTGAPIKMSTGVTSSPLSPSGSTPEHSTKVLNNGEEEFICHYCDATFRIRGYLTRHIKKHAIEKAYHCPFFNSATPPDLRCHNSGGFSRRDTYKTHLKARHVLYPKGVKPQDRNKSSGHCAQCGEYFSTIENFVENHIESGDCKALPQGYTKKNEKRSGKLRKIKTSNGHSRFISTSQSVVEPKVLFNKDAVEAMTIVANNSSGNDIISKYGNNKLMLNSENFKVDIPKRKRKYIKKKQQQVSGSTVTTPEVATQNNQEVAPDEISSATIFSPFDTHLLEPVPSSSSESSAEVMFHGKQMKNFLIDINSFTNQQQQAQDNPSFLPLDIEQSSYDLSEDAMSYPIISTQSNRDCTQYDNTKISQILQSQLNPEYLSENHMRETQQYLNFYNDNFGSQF
Assay: PBM E-score (8-mer binding enrichment) (E-score (-0.5 to 0.5)); higher = stronger / more preferred TF binding
Details: protein concentration: 200 nM; construct: GST-full length
Experimental: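 Universal 'all 10-mer' protein binding microarrays (Agilent AMADID 015681) probed with GST-tagged S. cerevisiae TFs (full-length or DBD) made by in vitro transcription/translation (PURExpress), about 100-200 nM. Bound TF was detected with fluorescent anti-GST. Each ungapped 8-mer (which stands for itself and its reverse complement) is scored by the PBM enrichment score (E-score), a modified Wilcoxon-Mann-Whitney statistic from -0.5 to +0.5, computed with the Universal PBM Analysis Suite. Scale: above 0.35 generally sequence-specific binding.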

Sequence	PBM E-score
AAAAGCTC	-0.131
AAAAGGCA	0.359
CGCCGTTA	0.381
CTACCGCA	0.0499
CCGTTCCG	0.318
ACCAAGTG	-0.0911
CTACCTCA	-0.152
ACACGGCG	0.488
GGCCGTTA	0.1
AGGCCGTC	-0.0198
CAAGGCCG	0.103
AAAGGCTT	-0.0867
AGGCGTCG	0.253
ATGCCGTA	0.478
GCAGGAGA	-0.303
GAGATAGC	-0.111
CCAAAGTC	-0.132
AGACCAAT	-0.0691
AAGACGGG	0.0493
GAGGGGGC	-0.277
CACGCTAC	-0.0658
AATAAATA	0.35
CGGCAAGC	0.124
AGCACAAA	0.206
GGGCGGAA	-0.0696

Sequence	PBM E-score
AGACGCCA	0.00574
ACGCCGCT	0.423
AAAGCCGG	0.135
GACGCCCC	-0.00392
TCCCGTAA	-0.0808
AACATTCT	0.215
GACGGCGA	0.4
AATTGCCG	0.341
GCGCCGAC	0.309
CGAGCCCA	-0.215
AGACCGCC	-0.0258
CGGCTCCC	0.187
CACGGCAG	0.428
GAGACGGC	0.411
ACCTCGTA	-0.0684
TATGCGGA	0.207
CCGCACGC	0.323
AATGTGCC	0.323
CGTCAGAG	-0.0954
CAGCAATG	-0.194
GCGTGCGA	-0.0235
ACGTGCGG	0.357
GTACACGA	0.136
CATACGGA	0.268
CGTGCCGA	0.352

Sequence	PBM E-score
GTGGCACA	0.125
AGTCTGGC	-0.207
ACGGCAAA	0.45
CCCGCGGA	0.0756
ACGTGCCG	0.39
AGTCTGTA	-0.18
ACTCTCCC	-0.159
GGCGCCGA	0.421
TAGGGCGA	0.178
CGGATAGA	0.228
AGCGGAAA	0.0606
AAGGCGGT	0.105
GGGGCGCA	0.126
AGAAGTTC	0.0255
AGATGCAA	-0.0126
ATACGGGA	0.125
GAGCCGCA	0.448
CTGGGGAC	-0.392
GGGCACAA	0.202
GGCACCAC	0.324
GCGTGGGA	-0.0429
TCGCCTCA	0.281
GGAGCCAC	-0.246
GGATGAGA	-0.157
GAGAAGCC	-0.0953

Sequence	PBM E-score
GGACGGCC	0.16
AGGAGGAT	-0.107
CCGTGCTC	0.261
AGACCTCG	-0.157
CTCGACGA	-0.13
CCATCCAA	0.0222
GACTGCTC	-0.287
AGCGCCTA	0.182
AAACTGCG	-0.0893
AGCGCCCT	0.319
ACGCGTGC	0.191
AAAATGCA	-0.0731
CTACGGCC	0.126
ACCGTGCG	0.371
CTGCACCA	-0.199
ACACGGGC	0.0838
ACGGAATA	0.0278
AGGTGCCG	0.385
AGTACGGC	0.436
AAACATTT	0.0291
CCCGTAAC	-0.112
CCCTCTTC	-0.308
ATGAGTAC	0.0493
TGAGAAAA	0.116
CATAGACA	0.0911

Sequence	PBM E-score
AACGCCGC	0.47
AGGGCCGC	0.168
GGCGGAAC	0.125
AATGGCGT	0.161
CGTGCCTA	0.184
GGGCAGAA	0.0536
ACTGGCTC	-0.267
CAAAGACG	0.0347
AGTTAAGG	-0.0459
AGGCAACG	0.0557
GAGCCGTA	0.468
AGCTGCAC	-0.111
ATGTCGCA	0.0188
AAAACGCG	0.251
AGGCTGTA	0.0388
CCGCGTCC	0.296
AGCATCGA	-0.0592
CAGAAAGG	0.0864
CCGTTAGC	0.0331
CGATCAGA	-0.053
ACGAGCCT	-0.0868
ATCCTGCA	-0.159
ATCTTAAA	-0.0445
CCAAGGCC	0.171
CATGGCGA	-0.0243

Sequence	PBM E-score
CACGTGCG	0.272
CGCGCAAA	0.198
TGGCACCA	0.176
AGAAAGGC	0.206
CTCGCCGC	0.353
GACAATGA	-0.247
ATATTAGG	0.0795
CGGCGCTC	0.427
AAGGACCG	-0.117
AAGAGCCA	0.103
GGTTTGAA	0.0901
AGAAGGCG	0.2
ATGCCTCC	-0.0159
TCCAAGCA	0.0574
ATCGAGTG	0.141
AAAAGCCC	-0.145
CATATCTC	-0.0779
GTGGTGTA	0.0559
AGGTGGCC	-0.294
CGGTTATC	-0.0601
GTGCATAA	0.183
CGACGCCG	0.457
CGGCGAAC	0.317
CCGCCGTA	0.42
CCCGTACA	-0.0395

Sequence	PBM E-score
CATCGCGG	0.0513
CGAGGCAG	0.12
CAATCCAC	-0.128
CGCCCTGA	0.0616
ATAGCGCG	0.136
ACCGGCGA	0.134
AGCCTTTC	-0.0105
TAACGGCA	0.31
ATGGAAAC	-0.0997
CACGGCCA	0.34
AAACTGGT	-0.0925
ATAAGGCG	0.365
AGTCATTG	-0.381
GGCGCAAA	0.406
CGACTCGA	-0.115
CACGTAGG	-0.104
GGGGCAGA	-0.0961
ACGGCTAC	0.407
AGATAGAG	-0.0214
CTAAACGA	0.0761
CCCTGCCG	0.161
ACCAGATG	-0.146
